Measurements published in PubChem BioAssay (NCI).
Compounds without any hit were thinned out: in the full panel of roughly 83,000, 20% have a hit.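 96-well plates, one dose, 48 hours. Percent growth reported; active if below 10.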 Unmarked numbers belong to inactive results. Active and inactive are the calls of the source.

Tests used:
Test in all cases: NCI-60 one-dose screen, 48 h (100 = growth as untreated, 0 = no growth, -100 = all killed)
Conditions in all cases: 10 µM unless noted
[1] = tested on: DU-145 prostate
[2] = tested on: K-562 leukemia
[3] = tested on: MALME-3M melanoma
[4] = tested on: MDA-MB-231 breast
[5] = tested on: RXF 393 renal
[6] = tested on: SF-268 CNS
[7] = tested on: SF-295 CNS
[8] = tested on: SF-539 CNS
[9] = tested on: UACC-257 melanoma
[10] = tested on: M14 melanoma
[11] = tested on: HCT-15 colon
[12] = tested on: HT29 colon
[13] = tested on: SNB-75 CNS
[14] = tested on: U251 CNS
[15] = tested on: PC-3 prostate
[16] = tested on: SK-MEL-5 melanoma
[17] = tested on: UACC-62 melanoma
[18] = tested on: LOX IMVI melanoma
[19] = tested on: SK-MEL-28 melanoma

SMILES	growth [1] [%]	growth [2]	growth [3]	growth [4] [%]	growth [5] [%]	growth [6] [%]	growth [7] [%]	growth [8] [%]	growth [9] [%]	growth [10] [%]	growth [11] [%]	growth [12] [%]	growth [13] [%]	growth [14] [%]	growth [15]	growth [16]	growth [17]	growth [18] [%]	growth [19] [%]
CCCCCn1cnc2c(=S)nc[nH]c21	124	97.9%	111%	131	160	124	119	91	131	120	107	114	90.2	110	98%	93.5%	109%	107	106
O=C(O)c1cccnc1Br	129	109%	109%	107	121	110	96.1	91.9	106	99.7	97.6	109	86.2	97.9	108%	109%	96%	96.6	112
CCOC(=O)Cc1cnn(C)c1NC(=O)c1ccc(Cl)cc1NC(C)=O	110	103%	105%	112	115	98.7	101	101	105	101	110	110	76	111	94.6%	95.3%	99.7%	107	130
CNC(=O)c1cc(Oc2ccc3nc(NC(=O)Nc4ccc(CN5CCOCC5)c(C(F)(F)F)c4)sc3c2)ccn1	31.5	5.93% (active)	8.17% (active)	28.8	44.6	34.9	11	16.5	18	23.2	24.5	45.3	59.4	22.2	8.35% (active)	-55.4% (active)	0.564% (active)	16.7	25.1
Cc1ccc(/C=C2\Oc3cc(OCC(=O)c4ccc(Cl)cc4)ccc3C2=O)cc1	112	95.2%	90%	107	99.5	119	114	103	98.1	102	93.1	104	103	97.5	428%	86.3%	92.7%	98.8	48.4
Cc1cc(=O)oc2cc(Oc3nc(-c4cccs4)cn4c(-c5cccs5)cnc34)ccc12	55.4	81.6%	39.1%	63.2	63.6	76.3	47.5	60	48.2	67.5	72.9	46.6	35.6	47.5	53%	42.5%	71.1%	38.4	23.9
CCN(CC)CCCC(C)NCCCNc1cccc2cccnc12 (stereo unspecified)	106	97.5%	88.1%	81.4	104	86.6	98	100	104	104	104	92	89.9	91.4	87.3%	98.5%	90.4%	85.3	123
O=C1/C(=C\c2cn(C(=O)c3ccc(Cl)cc3)c3ccccc23)c2ccccc2N1c1c(Cl)cccc1Cl	120	115%	106%	103	151	99.9	127	104	123	104	66.3	103	82.3	88.4	71.9%	107%	95.4%	97.7	113
Cn1c2ccccc2c2c3c(c4c5ccccc5[nH]c4c21)C(=O)N(N)C3=O	57.4	49.7%	69.2%	82.9	67.9	45.8	27.1	20.2	76.8	37.2	68.2	60.3	63.9	37.3	59.6%	31%	22.6%	23.4	66.5
